Data reported in PubChem BioAssay (NCI).
“And” between values parts separate entries of the source, which are not always exact repeats. Identical values can stand only once. The panel holds about 83,000 compounds, 20% with a hit somewhere; the sample as a whole holds those more often.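 For each line, cells grew in 96-well plates with the test compound present at a single concentration for 48 hours.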 The source made the active and inactive calls. How the source made its calls: active means growth percent below 10; inactive means the rest.

Key:
Experiment in all cases: NCI-60 one-dose screen, 48 h (100 = growth as untreated, 0 = no growth, -100 = all killed)
SK-MEL-2 melanoma = details: 10 µM unless noted
EKVX NSCLC = details: 10 µM unless noted
UO-31 renal = details: 10 µM unless noted
TK-10 renal = test system: TK-10 renal
ACHN renal = details: 10 µM unless noted
CAKI-1 renal = details: 10 µM unless noted
CCRF-CEM leukemia = details: 10 µM unless noted
MOLT-4 leukemia = details: 10 µM unless noted
SR leukemia = details: 10 µM unless noted
RPMI-8226 leukemia = details: 10 µM unless noted
OVCAR-8 ovarian = details: 10 µM unless noted
OVCAR-5 ovarian = details: 10 µM unless noted
OVCAR-4 ovarian = details: 10 µM unless noted
SK-OV-3 ovarian = details: 10 µM unless noted
IGROV1 ovarian = details: 10 µM unless noted
OVCAR-3 ovarian = details: 10 µM unless noted
HS 578T breast = details: 10 µM unless noted
NCI/ADR-RES ovarian = details: 10 µM unless noted
SN12C renal = details: 10 µM unless noted
A498 renal = details: 10 µM unless noted

Measured: growth

O=C1CCCCN1CCCCC#Cc1cccc(C#Cc2cccnc2)c1
active: CCRF-CEM leukemia -23% | MOLT-4 leukemia -49.9% | SR leukemia -46.3%
inactive: SK-MEL-2 melanoma 96.4% | EKVX NSCLC 93.9% | UO-31 renal 59.1% | TK-10 renal; 10 µM unless noted 229% | ACHN renal 101% | CAKI-1 renal 84.4% | RPMI-8226 leukemia 49.7% | OVCAR-8 ovarian 89.2% | OVCAR-5 ovarian 101% | OVCAR-4 ovarian 93.8% | SK-OV-3 ovarian 109% | IGROV1 ovarian 79.4% | OVCAR-3 ovarian 89.7% | HS 578T breast 88% | NCI/ADR-RES ovarian 72.7%

Cc1ccc(-c2nc(C#N)c(S(=O)(=O)N(C)C)o2)cc1
inactive: SK-MEL-2 melanoma 91.1% | EKVX NSCLC 106% | SN12C renal 75.2% | UO-31 renal 91.7% | TK-10 renal; 10 µM unless noted 103% | CAKI-1 renal 90% | OVCAR-8 ovarian 80.3% | OVCAR-5 ovarian 97.7% | OVCAR-4 ovarian 108% | SK-OV-3 ovarian 102% | IGROV1 ovarian 80.5% | OVCAR-3 ovarian 77% | HS 578T breast 105% | NCI/ADR-RES ovarian 105%
active: ACHN renal -59.4% | MOLT-4 leukemia -22.8% | SR leukemia -10.1%

CC(C)(C)CC(N)=O
inactive: SK-MEL-2 melanoma 102% | SN12C renal 102% | UO-31 renal 104% | TK-10 renal; 10 µM 100% | TK-10 renal; 100 µM 105% and 103% | ACHN renal 96.9% | CAKI-1 renal 94.4% | A498 renal 90.7% | CCRF-CEM leukemia 102% | MOLT-4 leukemia 108% | SR leukemia 102% | RPMI-8226 leukemia 107% | OVCAR-8 ovarian 97.7% | OVCAR-5 ovarian 102% | OVCAR-4 ovarian 100% | SK-OV-3 ovarian 88.2% | IGROV1 ovarian 112% | OVCAR-3 ovarian 110% | HS 578T breast 106% | NCI/ADR-RES ovarian 102%

CC(C)=CCc1cc(O)c(O)c2oc3cc(O)cc(O)c3c(=O)c12
inactive: SK-MEL-2 melanoma 97.3% | EKVX NSCLC 78.2% | UO-31 renal 45.9% | TK-10 renal; 10 µM unless noted 46.7% | ACHN renal 41.5% | CAKI-1 renal 36.7% | A498 renal 101% | CCRF-CEM leukemia 29.5% | MOLT-4 leukemia 31.9% | SR leukemia 25.9% | RPMI-8226 leukemia 48.2% | OVCAR-8 ovarian 51.1% | OVCAR-5 ovarian 75% | OVCAR-4 ovarian 62.5% | SK-OV-3 ovarian 65.7% | IGROV1 ovarian 55% | OVCAR-3 ovarian 67.4% | HS 578T breast 92.2% | NCI/ADR-RES ovarian 28.2%

COCCn1cc(-c2nc(-c3cn(CCOC)c4ncccc34)cs2)c2ccccc21
inactive: SK-MEL-2 melanoma 59.9% | EKVX NSCLC 27.9% | UO-31 renal 98.6% | TK-10 renal; 10 µM unless noted 33.3% | ACHN renal 91.6% | CAKI-1 renal 94.6% | A498 renal 123% | CCRF-CEM leukemia 128% | MOLT-4 leukemia 122% | SR leukemia 102% | RPMI-8226 leukemia 45.2% | OVCAR-8 ovarian 97.7% | OVCAR-5 ovarian 46% | OVCAR-4 ovarian 23.1% | SK-OV-3 ovarian 63.3% | IGROV1 ovarian 36.7% | OVCAR-3 ovarian 17.2% | HS 578T breast 86.7% | NCI/ADR-RES ovarian 95.2%

C=C(c1ccc(C(=O)O)cc1)c1cc2c(cc1C)C(C)(C)CCC2(C)C
2.66% (active) and 61% (inactive): RPMI-8226 leukemia
inactive: SK-MEL-2 melanoma 47.7% and 56.2% | EKVX NSCLC 57.5% and 56.7% | UO-31 renal 71.3% and 66.9% | TK-10 renal; 10 µM unless noted 89.8% | ACHN renal 74.1% and 57.5% | CAKI-1 renal 70.4% and 82.1% | A498 renal 133% and 110% | MOLT-4 leukemia 71.2% and 79.4% | SR leukemia 46.1% and 84.9% | OVCAR-8 ovarian 77% and 80.6% | OVCAR-5 ovarian 91% and 79.7% | OVCAR-4 ovarian 95.4% and 86.9% | SK-OV-3 ovarian 88.7% and 77.8% | IGROV1 ovarian 98.9% and 79.8% | OVCAR-3 ovarian 88.8% and 82.6% | HS 578T breast 126% and 68.1% | NCI/ADR-RES ovarian 71.9% and 72.9%

COc1cc(/C=N/NC(=O)CCN2c3ccccc3Sc3ccccc32)cc(OC)c1OC
inactive: SK-MEL-2 melanoma 98.4% | EKVX NSCLC 72.7% | UO-31 renal 63.7% | TK-10 renal; 10 µM unless noted 110% | ACHN renal 76% | CAKI-1 renal 67.1% | A498 renal 61.1% | CCRF-CEM leukemia 73.9% | MOLT-4 leukemia 71.5% | SR leukemia 72% | RPMI-8226 leukemia 54.7% | OVCAR-8 ovarian 86.5% | OVCAR-5 ovarian 89% | OVCAR-4 ovarian 68.3% | SK-OV-3 ovarian 105% | IGROV1 ovarian 91.2% | OVCAR-3 ovarian 99.5% | HS 578T breast 93.7% | NCI/ADR-RES ovarian 87.6%

Cc1ccc(S(=O)(=O)OC[C@@]2(C)CC[C@]3(C)CC[C@]4(C)C(=C3C2)C=C[C@@H]2[C@@]3(C)CCCNC(C)(C)[C@@H]3CC[C@]24C)cc1
active: SK-MEL-2 melanoma 9.43% | ACHN renal -46.6% | CAKI-1 renal 1.61% | CCRF-CEM leukemia 0.849% | MOLT-4 leukemia -24.8% | SR leukemia -30.9% | RPMI-8226 leukemia -66% | OVCAR-8 ovarian -65.6% | OVCAR-4 ovarian -40.5% | IGROV1 ovarian -2.07% | NCI/ADR-RES ovarian -19.7%
inactive: EKVX NSCLC 88.9% | UO-31 renal 71.6% | TK-10 renal; 10 µM unless noted 68.6% | A498 renal 104% | OVCAR-5 ovarian 34.8% | SK-OV-3 ovarian 104% | OVCAR-3 ovarian 23.5% | HS 578T breast 83.4%

O=Nc1c(O)ccc2ccccc12
6.43% (active) and 97.7% (inactive): NCI/ADR-RES ovarian
inactive: SK-MEL-2 melanoma 36.5% and 107% | EKVX NSCLC 91.4% | UO-31 renal 55.3% and 52.1% | TK-10 renal; 10 µM unless noted 115% | ACHN renal 57.7% and 83.3% | CAKI-1 renal 71.2% and 96.3% | A498 renal 84.6% and 99.1% | CCRF-CEM leukemia 20.6% and 58.4% | MOLT-4 leukemia 71.3% and 72.6% | SR leukemia 23.6% and 87.6% | RPMI-8226 leukemia 37.8% and 79.9% | OVCAR-5 ovarian 70.1% and 112% | OVCAR-4 ovarian 19% and 89% | SK-OV-3 ovarian 93.6% and 101% | IGROV1 ovarian 51.5% and 42% | HS 578T breast 54% and 112%
1.11% (active) and 81% (inactive): OVCAR-3 ovarian
-3.35% (active) and 93% (inactive): OVCAR-8 ovarian

COc1ccc(Cn2cc(C(=O)Nc3cccnc3Nc3ccccc3)nn2)cc1
inactive: SK-MEL-2 melanoma 107% | EKVX NSCLC 92.8% | UO-31 renal 70.9% | TK-10 renal; 10 µM unless noted 95.1% | ACHN renal 105% | CAKI-1 renal 88.4% | A498 renal 117% | CCRF-CEM leukemia 108% | MOLT-4 leukemia 93.5% | SR leukemia 94.9% | RPMI-8226 leukemia 96.3% | OVCAR-8 ovarian 101% | OVCAR-5 ovarian 107% | OVCAR-4 ovarian 95% | SK-OV-3 ovarian 112% | IGROV1 ovarian 102% | OVCAR-3 ovarian 118% | HS 578T breast 94.1% | NCI/ADR-RES ovarian 89.8%

O=C(Nc1ccccc1C(=O)N/N=C(\c1ccccc1)c1ccccn1)c1ccccc1
active: UO-31 renal 8.85% | CCRF-CEM leukemia -2.61% | MOLT-4 leukemia 2.47% | SR leukemia 4.3% | NCI/ADR-RES ovarian 9.54%
inactive: SK-MEL-2 melanoma 30.2% | EKVX NSCLC 10.1% | TK-10 renal; 10 µM unless noted 47.4% | ACHN renal 13.6% | CAKI-1 renal 16.9% | RPMI-8226 leukemia 20.8% | OVCAR-8 ovarian 13.2% | OVCAR-5 ovarian 31.9% | OVCAR-4 ovarian 12.7% | SK-OV-3 ovarian 10.7% | IGROV1 ovarian 20.9% | OVCAR-3 ovarian 28% | HS 578T breast 65.2%

O=Nc1ccc(NO)c2ccccc12
inactive: SK-MEL-2 melanoma 103% and 59.7% | SN12C renal 103% and 60.5% | UO-31 renal 88.7% and 65.3% | TK-10 renal; 10 µM unless noted 132% and 125% | ACHN renal 97.6% and 79.2% | CAKI-1 renal 83.8% and 80.3% | A498 renal 74% and 102% | CCRF-CEM leukemia 106% and 57.6% | MOLT-4 leukemia 108% and 74.1% | SR leukemia 106% and 43.8% | RPMI-8226 leukemia 92.2% and 54.7% | OVCAR-8 ovarian 97.9% and 87% | OVCAR-5 ovarian 109% and 116% | OVCAR-4 ovarian 92.3% and 35.8% | SK-OV-3 ovarian 94.2% and 106% | IGROV1 ovarian 86.1% and 61.5% | HS 578T breast 85.4% and 96.3% | NCI/ADR-RES ovarian 97.5% and 14.5%
98.7% (inactive) and 0.0919% (active): OVCAR-3 ovarian
